Luc counter: Kinase-Glo luciferase inhibition (counter-screen); Potency, µM (series often up to 38.3 µM), for inactives: top-dose activity change, negative = inhibition, usual class: inhibitors; 200,000 tested, 0.28% active; Kinase-Glo luciferase, ATP luminescence, 8 min; further: on the % scale 0 is the no-effect control and ±100 the full control effect; nearly all actives have a fitted effect of over 60% in size
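Kinase-Glo luciferase light output from ATP and luciferin was measured with 10 uM ATP, within the enzyme's linear range. Buffer: 50 mM imidazole pH 7.2, 50 mM KCl, 7 mM MgCl2, 0.01% Tween 20, 0.05% BSA; luminescence read after 8 min at ambient temperature.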
Rab9 promoter act: activators of Rab9 promoter; Potency, µM (titrated, usually from 9.22 µM), inactives show at the highest dose activation, negative = inhibition, usual class: activators; 320,000 tested, 2.8% active; Huh7 Rab9 promoter-luciferase reporter, luminescence, 24 h; further: % of control where 0% means no effect; nearly all actives have a fitted effect of over 60% in size
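Huh7 reporter line, Rab9 promoter upstream of luciferase. Compound exposure 24 h at 37 °C in reduced-serum medium with 10% FBS. Read-out: luminescence.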
FLuc counter: counter-screen for miR-21 project: firefly luciferase inhibitors or activators; Potency, µM (top dose mostly 57.5 µM), without a hit: at the highest dose activity change, negative = inhibition, usual class: inhibitors; purified FLuc, Km substrates, luminescence inhibition; P08659; 360,000 tested, 6.9% active;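 further: plate controls were vehicle for no effect and reference inhibitor for full effect; nearly all actives have a fitted effect of over 55% in size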
Target sequence (P08659 whole entry, looked up): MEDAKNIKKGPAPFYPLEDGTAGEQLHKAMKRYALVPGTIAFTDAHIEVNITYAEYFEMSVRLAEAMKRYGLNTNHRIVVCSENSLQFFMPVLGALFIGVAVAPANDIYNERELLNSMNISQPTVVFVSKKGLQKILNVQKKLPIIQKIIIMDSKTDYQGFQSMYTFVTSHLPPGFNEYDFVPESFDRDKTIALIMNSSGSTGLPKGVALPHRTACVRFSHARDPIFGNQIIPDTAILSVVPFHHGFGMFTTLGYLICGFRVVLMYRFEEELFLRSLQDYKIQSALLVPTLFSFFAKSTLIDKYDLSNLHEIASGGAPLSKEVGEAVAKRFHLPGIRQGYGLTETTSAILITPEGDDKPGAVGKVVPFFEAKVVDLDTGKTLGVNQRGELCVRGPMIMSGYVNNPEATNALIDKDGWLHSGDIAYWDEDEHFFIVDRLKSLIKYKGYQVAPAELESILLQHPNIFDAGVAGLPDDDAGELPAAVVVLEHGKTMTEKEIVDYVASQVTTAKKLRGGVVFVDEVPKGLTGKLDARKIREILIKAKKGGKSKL
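Biochemical qHTS of compounds, final roughly 60 µM downward over six points, against 10 nM purified firefly luciferase using Km concentrations of substrates (10 uM D-luciferin, 10 uM ATP) in Tris acetate pH 7.5 buffer; luminescence output.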
NPC1 prom act: NPC1 promoter activation; Potency, µM (doses to about 9.22 µM), inactives show at the highest dose activation, hits mostly activators; Huh7 NPC1 promoter luciferase reporter, 24 h; 320,000 tested, 2.4% active; further: % of control where 0% means no effect; nearly all actives have a fitted effect of over 60% in size
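Compounds in DMSO were transferred onto Huh7 NPC1-luciferase reporter cells pre-incubated 2 h; after 24 h at 37 °C, Amplite reagent was dispensed and luminescence recorded 10 min later.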
SMN2 splice enh: SMN2 splice variant enhancement. 210,000 tested, 2.8% active. Potency, µM (titrated, usually from 46.1 µM), for inactives: top-dose activity change, positive = activation, most hits filed as activators. AID 1458. HEK293 SMN2-luciferase splicing reporter, luminescence, 30-36 h; further: % of control where 0% means no effect; nearly all actives have a fitted effect of over 55% in size
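qHTS luciferase splicing reporter: luminescence rises when SMN2 exon 7 is included in transfected HEK293 cells. Compound exposure lasted 30-36 h at 37C, with 4.5 mM final sodium butyrate as control, followed by a ONE-Glo read.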
ELG1 genotoxic: genotoxicity induction in ELG1-luciferase HEK293T cells. 330,000 tested, 1.3% active. AID 504466. HEK293T ELG1-luciferase reporter, luminescence, 16 h. Potency, µM (top dose mostly 46 µM), without a hit: top-dose activity change, positive = activation, usual class: activators; further: % of control where 0% means no effect; nearly all actives have a fitted effect of over 60% in size
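After overnight (16 hr) compound treatment at 37 °C, ELG1-luciferase HEK293T cells were lysed with ONE-Glo; luminescence quantified 30 min later at room temperature.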
Numbers without * were called inactive; u = inconclusive; x = no result shown; [ ] = dose if it differs, or a comment. An excerpt weighted towards active compounds, which were near 7.5% of everything screened. The call rests on the fitted dose curve; in most records, active means well fitted curve in the direction sought with a large enough effect; inconclusive means small, poorly fitted or top-dose-only effect, or another doubt; inactive means no such curve, though single readings can be large; an effect the other way counts as inactive or inconclusive. Potency means the concentration at half of the fitted maximal effect.

SMILES | Luc counter | Rab9 promoter act | FLuc counter | NPC1 prom act | SMN2 splice enh | ELG1 genotoxic
CSc1nnc(-c2ccccc2Cl)o1 | 0% | 22% | u | 10% | 14% | u
COC(=O)c1c(NC(=O)C2c3ccccc3Oc3ccccc32)sc2c1CCC(C)C2 (configuration not stated) | x | x | -6% | x | -3% | x
CCCn1c(C)cs/c1=N\C(=S)Nc1ccccc1 | 0% | 3% | 3% | 9% | 1% | 2%
COc1ccc(/C(N)=N/OC(=O)c2ccc3c(c2)OCO3)cc1OC | -14% | u | 3µM* | u | u | u
COc1ccc(/C=C/C(=O)Oc2cc(O)cc(O)c2)cc1 | x | -1%[1.84 µM] | 15µM* | -3% | x | -1%
C/C(=N\OCC(=O)Nc1ccc2c(c1)OCCO2)c1ccc2c(c1)OCCO2 | x | 5% | 19µM* | 2% | x | 1%
Cc1nn2c(=O)cc(COC(=O)COc3ccccc3C)nc2s1 | x | x | 3% | x | x | x
O=C(O)c1cc2ccccc2c(N=Nc2cccnc2)c1O | x | 5% | u | 1% | x | -6%
O=C(CN1C(=O)c2ccccc2S1(=O)=O)N1CCOCC1 | 2% | 3% | -2% | 9% | u | 11%
CCc1ccc(CSc2nccn2-c2ccccc2)cc1 | -8% | 0% | -1% | -3% | -3% | 0%
COc1ccc2c(c1)CC/C(=C\C=C\c1ccccc1OC)C2=O | -18% | u | 2.1µM* | u | 11µM* | 9%
c1ccc(-n2ncc3c(NC4CCCCCC4)ncnc32)cc1 | x | 1.8µM* | 2.7µM* | 1.8µM* | x | u
O=C(NCCOc1ccccc1Cl)c1ccc2c(c1)S(=O)(=O)c1cc(Cl)ccc1C2=O | x | x | x | x | x | 0%
CCCN1CCc2nc(N3CCN(c4ncccn4)CC3)ncc2C1 | x | x | 8% | x | x | x
CC1=NN(C(N)=S)C(=O)C1N=Nc1ccc(F)cc1 (configuration not stated) | x | 3.5µM* | 11µM* | 2.5µM* | x | 23µM*
Cc1[nH]c2ccccc2c1C(=O)COC(=O)C1CCC1 | x | 1% | 15µM* | -2% | x | 0%
COCCn1c(C)cc(C(=O)COC(=O)c2ccc[nH]c2=O)c1C | -26% | u | 3µM* | u | -9% | u
O=C1/C(=C/c2ccco2)SC(=S)N1CC1CCCO1 (configuration not stated) | x | 21% | 17µM* | -2% | x | 7%
O=C(Nc1cccnc1)C1COc2ccccc2O1 (configuration not stated) | -7% | -3% | -3% | 0% | -5% | 1%
CCc1ccc(-c2csc(NC(=O)C3=NN(c4ccccc4)C(=O)CC3)n2)cc1 | 0% | -14% | 6µM* | 1% | -43% | -1%
Cc1ccc2nc(-c3ccc(Cl)c(NC(=O)COc4cccc(C)c4C)c3)oc2c1 | x | x | 4.8µM* | x | u | x
Cc1[nH]n(-c2ccccc2)c(=O)c1/C=N/NC(=O)c1cccc(F)c1 | x | -39% | 9.5µM* | -32% | x | u
O=C(Nc1ccccc1C(=O)Nc1ccccc1)c1ccccc1F | x | -3% | 0% | -3% | x | -1%
Cc1ccc(-c2nc3cccnc3s2)cc1NC(=O)Cc1ccccc1 | x | x | 1.1µM* | x | x | x
Cc1cc(C(=O)COC(=O)c2ccc[nH]c2=O)c(C)n1CCc1ccc(F)cc1 | -1% | -1% | 0% | -2% | 2% | -3%
SMILES | Luc counter | Rab9 promoter act | FLuc counter | NPC1 prom act | SMN2 splice enh | ELG1 genotoxic
CN1CCC(CNC(=O)c2ccc(Cc3nc4ccccc4[nH]3)cc2)CC1 | -4% | x | x | x | x | x
CN1CCSc2ccc(C(=O)Nc3cccc(F)c3)cc21 | x | 1µM* | 1.7µM* | 1.4µM* | x | 2.1µM*
COc1ccc(C(=O)CC(=O)C(=O)Nc2ccccc2Cl)cc1 | x | -1% | -2% | -3% | x | -5%
CCOc1ccc(OCCC(=O)OCC(=O)Nc2ccc3c(c2)OCO3)cc1 | x | 1% | 24µM* | -1% | x | 3%
O=C(Cc1ccccc1[N+](=O)[O-])OCC(=O)c1c[nH]c2ccccc12 | x | u | 11µM* | u | x | 13%
CC1c2[nH]c3ccccc3c2C[C@H]2C(=O)N(CCCN(C)C)CC(=O)N12 (some centres not stated) | x | 1% | 1% | -2% | x | 0%
O=C(CSc1nc2ccccc2o1)NCc1ccc2c(c1)OCO2 | 7% | 3% | u | -1% | u | 21µM*
CC(=O)c1c(C)nn(-c2ccccc2)c1C | x | -6% | 2% | -1% | x | 0%
N#Cc1cn(-c2ccccc2)nc1-c1ccc2c(c1)OCCO2 | 0% | 4µM* | -12%[2.3 µM] | u | 14µM* | u
Cc1cc(NCc2ccccc2)n2ncc(-c3ccccc3)c2n1 | x | 0.89µM* | 2.4µM* | 1.6µM* | x | 4.1µM*
N=c1oc2cc(O)ccc2cc1C(=O)Nc1ccccn1 | -3% | 2% | u | 1% | -7% | 4%
O=C(c1cc(COc2cccc(C(F)(F)F)c2)on1)N1CCC(c2ccccc2)CC1 | x | -4% | 6% | 0% | x | -12%
Cc1cc(C)c(NS(=O)(=O)c2ccc(NC(=O)CCC(=O)O)cc2)c(C)c1 | -6% | -3% | -11% | 0% | -13% | 0%
Cc1nn(C(C)C(=O)NCc2cccc(F)c2)c(=O)c2c1sc1ccccc12 (configuration not stated) | x | x | 11µM* | x | x | x
CCN(Cc1ccc2c(c1)OCCO2)C(=O)CN1C(=O)NC2(CCc3ccccc32)C1=O (configuration not stated) | x | -5% | 0% | -1% | x | 0%
O=C(Nc1ccc(OC(F)(F)F)cc1)Nc1cccc([N+](=O)[O-])c1 | x | -30% | 24µM* | -10% | x | 4%
Cc1nn(-c2ccc(S(=O)(=O)O)cc2)c(O)c1N=Nc1ccc(-c2ccc(N=Nc3ccc4c(S(=O)(=O)O)cc(S(=O)(=O)O)c(N)c4c3O)c(O)c2)cc1O.[Cu].[Cu] | -25%[7.66 µM] | x | x | x | -4%[9.22 µM] | x
CCN(CC)c1ccc(/C=N/N=C(N)N)c(O)c1 | -2% | -19% | -5% | -11% | -37% | 10%
Cc1ccc(C(=O)Nn2cnc3ccccc3c2=O)cc1C | x | 2.5µM* | 13µM* | 3.2µM* | x | u
CCn1cc([N+](=O)[O-])c(C(=O)Nc2nc3ccc(OC)cc3s2)n1 | -3% | 0.32µM* | 24µM* | 0.4µM* | -4% | 7%
O=C(N/N=C/c1cccc(O)c1)c1ccc(COc2cccc3cccnc23)cc1 | -1% | 2% | 17µM* | -14% | 12% | 15%
CC(C)(C)c1ccc(-c2noc(C(=O)NN)n2)cc1 | x | 18% | u | 23% | x | 1%
O=C(Nc1ccc([N+](=O)[O-])cc1)c1ccccc1F | 2% | 2.8µM* | u | u | 16µM* | 22%
CC1=NN(C(N)=S)C(=O)C1N=Nc1ccccc1Cl (configuration not stated) | x | 15% | u | 17% | x | 9%

Screens (PubChem)
